# Most compounds without a hit are left out; they make up all but 4.1% or so of the library.
# FMDV antiviral – High Throughput Screening for Foot and Mouth Disease Virus Antivirals | FMDV antiviral cell-based qHTS | Potency, µM (series often up to 57.9 µM), hits mostly inhibitors | 1.2% of 410,000 active | AID 1159524, 2015; calls by dose curve; tested in HEK293T cells; also: read-out not given here; nearly all actives have a fitted effect of over 45% in size
# AmpC no deterg – qHTS Inhibitors of AmpC Beta-Lactamase (assay without detergent) | P00811 | AmpC nitrocefin hydrolysis, absorbance 480 nm, 0.0001% Triton | Potency, µM (titrated, usually from 57.1 µM), usual class: inhibitors | 0.52% of 330,000 active | AID 485341, 2010; also: nearly all actives have a fitted effect of over 20% in size
# Target sequence (P00811 whole entry, looked up): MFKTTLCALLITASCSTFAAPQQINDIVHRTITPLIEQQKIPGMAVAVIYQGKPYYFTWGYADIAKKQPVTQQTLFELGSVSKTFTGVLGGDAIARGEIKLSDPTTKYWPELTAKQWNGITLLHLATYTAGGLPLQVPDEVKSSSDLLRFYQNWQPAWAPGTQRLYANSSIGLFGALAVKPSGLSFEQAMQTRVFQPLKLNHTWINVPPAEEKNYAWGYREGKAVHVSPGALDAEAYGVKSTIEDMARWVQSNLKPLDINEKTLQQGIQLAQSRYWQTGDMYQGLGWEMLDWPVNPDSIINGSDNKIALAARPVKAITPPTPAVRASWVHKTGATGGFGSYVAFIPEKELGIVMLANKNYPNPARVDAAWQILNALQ
#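 20 mM phosphate pH 7.0 + 0.01% (detergent screen) or 0.0001% Triton X-100; 5.3 nM AmpC reagent; cpd preinc 15 min RT; nitrocefin (800 uM stock) to start; A480 q20 s × 4 min; Activity was normalised to no-enzyme and no-compound control wells.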
# Sm TGR inh – qHTS Assay for the Inhibitors of Schistosoma Mansoni Peroxiredoxins; Schistosoma mansoni thioredoxin glutathione reductase (TGR), Q962Y6; purified TGR, DTNB reduction, TNB absorbance 405 nm; Potency, µM (doses to about 114 µM), usual class: inhibitors; 3% of 360,000 active; AID 485364, 2010; also: nearly all actives have a fitted effect of over 60% in size
#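 TGR 20 nM + NADPH 100 uM (dispensed conc.), cpd preinc 15 min RT; start with NADPH (500 uM addition) then DTNB (15 mM addition). Kinetic TNB absorbance, 405 nm filter. Four-parameter Hill fit across titration.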
# AMA1 RON2 block – qHTS for Inhibitors of AMA1-RON; Towards Development of Antimalarial Drug Lead: Primary Screen; Plasmodium falciparum AMA1 (3D7) - RON2 peptide interaction; AlphaScreen AMA1-biotinylated RON2 peptide binding; Potency, µM (titrated, usually from 58.2 µM), most hits filed as inhibitors; 0.2% of 360,000 active; AID 720542, 2013; also: nearly all actives have a fitted effect of over 45% in size
#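 AMA1 (3D7) with his tag at 25 nM final met compounds first, then biotinylated RON2 peptide at 25 nM; detection used donor plus acceptor beads, 10 µg/mL apiece, read by AlphaScreen after 30 min at room temperature.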
# AmpC detergent – qHTS Inhibitors of AmpC Beta-Lactamase (assay with detergent). AmpC hydrolysis of nitrocefin, absorbance 480 nm, 0.01% Triton. Potency, µM (series often up to 114 µM), hits mostly inhibitors. 0.041% of 370,000 active. AID 485294, 2010; also: nearly all actives have a fitted effect of over 25% in size
#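 20 mM phosphate pH 7.0 + 0.01% (detergent screen) or 0.0001% Triton X-100; 5.3 nM AmpC reagent; cpd preinc 15 min RT; nitrocefin (800 uM stock) to start; A480 q20 s × 4 min; Activity was normalised to no-enzyme and no-compound control wells.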
# Hits are given with their value; – = inactive; ? = inconclusive; · = not tested or not shown; [ ] = another dose, or the depositor's remark. Unless noted, calls follow the shape of the dose curve; as a rule, active = well fitted curve in the direction sought with a large enough effect; inconclusive = small, poorly fitted or top-dose-only effect, or another doubt; inactive = no such curve, though single readings can be large; an effect the other way counts as inactive or inconclusive.
SMILES,FMDV antiviral,AmpC no deterg,Sm TGR inh,AMA1 RON2 block,AmpC detergent
O=c1c2ccccc2c(-c2ccc(O)cc2)nn1-c1cccc(C(F)(F)F)c1,40µM,18µM,–,–,–
CCOC(=O)CSc1n[nH]c(=S)s1,–,–,?,–,–
CC(Sc1nnc(Cc2cccs2)n1C1CCCCC1)C(=O)NCc1ccco1 (stereo not given),–,–,50µM,–,?
O=C(c1ccc(Cl)cc1)N1CCCCC1CCN1CCOCC1 (stereo not given),–,·,–,·,–
COc1ccccc1CNC(=O)COCc1cc(-c2cccs2)on1,–,·,–,·,–
CCOC(=O)c1cc2c(=O)n3ccccc3nc2n(CC2CCCO2)c1=NC(=O)c1ccc(F)cc1 (stereo not given),–,·,–,·,–
Cc1cccc(-c2oc3ccccc3c2C#CCCO)c1,–,–,16µM,–,?
CCN1CCN(C2=C(NS(=O)(=O)c3ccccc3)C(=O)c3ccccc3C2=O)CC1,?,–,?,–,–
COC(=O)c1ccc(C(C(=O)NC2CCCCC2)N(Cc2ccc(F)cc2)C(=O)Cc2cccs2)cc1 (stereo not given),–,–,–,–,–
Cc1ccc(N/N=C/c2ccc3c(c2)OCCO3)cc1Cl,–,–,–,–,–
COc1ccccc1C1CCN(C(=O)c2ccccc2)CC1,–,–,–,–,–
Nc1c(C(=O)NC2CC2)sc2nc3c(c(-c4ccco4)c12)CC/C3=C/c1ccco1,–,–,5.01µM,–[2.32 µM],–
Cc1ccc(-c2nc3ccc(Cl)cn3c2Nc2ccc3c(c2)OCCO3)o1,–,·,28.2µM,·,–
Cc1cccc(C)c1-n1nnnc1C(c1ccccc1)N1CCN(C/C=C/c2ccccc2)CC1 (stereo not given),–,·,·,?,·
COc1cc(C(=O)N/N=C/c2ccc(OC(=O)c3cccc(C)c3)cc2)ccc1O,35µM,–,–,–,–
COc1cc(-c2cc(C)c3c(OC)ccc(OC)c3n2)cc2c1OCCN(C(=O)C(C)c1n[nH]c(=O)c3ccccc13)C2 (stereo not given),–,·,·,·,·
O=C(O)c1cc(NN=C2c3ccccc3-c3ccccc32)ccc1Cl,–,–,?,–,–
CCOC(=O)c1cnc(-n2nc(C)cc2C)nc1NC1CCCCC1,10µM,–,–,–,–
O=C(CSc1ccc(-c2ccco2)nn1)N1CCCCCC1,–,–,25.1µM,–,–
Cc1ccn2c(Nc3ccc4c(c3)OCCO4)c(-c3ccccc3O)nc2c1,–,·,–,·,–
CC(=O)c1c(C)[nH]c(C(=O)OC(C)C(=O)Nc2cc(S(=O)(=O)N3CCCCC3)ccc2Cl)c1C (stereo not given),?,7.9µM,–,–,–
CCOc1cc(/C=C2\N=C(C)OC2=O)cc(Br)c1OCC(=O)OC,·,–,25.1µM,–,–
COc1cccc(CN2CCC(n3nccc3NC(=O)CCCc3ccccc3)CC2)c1O,–,–,8.91µM,–,–
Cc1cc2oc(C(=O)Nc3ccc(S(=O)(=O)N(C)Cc4ccccc4)cc3)cc(=O)c2cc1C,–,·,–,·,–
CCOC(=O)c1sc2ncn(CC(=O)Nc3ccc(C)cc3Br)c(=O)c2c1C,–,·,–,·,?
SMILES,FMDV antiviral,AmpC no deterg,Sm TGR inh,AMA1 RON2 block,AmpC detergent
CC(=O)OC1C[C@]2(C)C(C(C)=O)CCC2C2CCC3=CC(=O)CC[C@@]3(C)C12 (stereo not given in full),–,·,·,·,·
O=c1c2ccccc2nnn1CSc1nnc(COc2ccc(Cl)cc2)n1Cc1ccco1,–,–,–,–,–
Cc1cccc(-n2ncc3c(N4CCC(C)CC4)ncnc32)c1,–,–,–,–,?
CC1=CC(c2ccc(Cl)cc2)n2nc(NC(=O)CCCC(=O)O)nc2N1 (stereo not given),–,–,22µM,–,–
COc1ccc(CN2CCNC(=O)C2CC(=O)NCc2cc(C)n(C)n2)c(F)c1 (stereo not given),–,–,20µM,–,–
CCOC(=O)c1c(C)[nH]c(C)c1S(=O)(=O)N1CCCC(C(=O)Nc2ccc(OC)c(OC)c2)C1 (stereo not given),–,·,–,·,–
CCOC(=O)Cc1nn(CC)c(=O)c2ccccc12,–,–,–,–,–
O=C(NCc1ccco1)C(c1cccs1)N(C(=O)C1COc2ccccc2O1)c1cccc(O)c1 (stereo not given),–,–,35µM,–,–
O=C(Nc1cccc(C(=O)Nc2ccc(Br)cc2)c1)c1ccccc1,–,32µM,–,–,–
COc1cccc(Nc2nc(N)nc(CCl)n2)c1,–,–,20µM,–,–
C=CCNC(=S)N/N=C/c1ccc(-c2ccc(OC)cc2)o1,14µM,–,·,–,–
CCN(CC)CCCN(Cc1cc2cc3c(cc2[nH]c1=O)OCO3)C(=O)Nc1ccccc1OC,–,0.398µM,–,–,–
O=[N+]([O-])c1ccc(N2CCOCC2)cc1O,–,–,–,–,–
CCOc1ccc(S(=O)(=O)N/N=C(\C)Cc2ccc(OC)cc2)cc1,–,–,32µM,–,–
COc1cccc2ccc(CN3CCC4(CC3)c3ccccc3[C@@H](NC(=O)c3ccccc3)[C@@H]4O)nc12,–,·,·,·,·
O=C(NCC(=O)N(Cc1ccco1)C(C(=O)NC1CCCC1)c1ccncc1)c1cccs1 (stereo not given),–,–,35µM,–,–
COC(=O)CC1c2ccccc2S(=O)(=O)N1Cc1ccccc1 (stereo not given),–,–,32µM,–,–
Cc1nc(NCc2ccc3nsnc3c2)sc1-c1ccn(C)n1,–,·,·,·,·
CCN1CCN(C(c2cccc(OC)c2)c2c(O)cc(C)n(Cc3ccco3)c2=O)CC1 (stereo not given),–,·,5.62µM,·,–
Cc1ccc(C(=O)N2CCN(c3ccc(NC(=O)c4ccc5c(c4)OCCO5)cc3)CC2)cc1,14.1µM,–,–,–,–
COc1cccc(/C=N/Nc2ccc(S(=O)(=O)O)cc2)c1O,–,–,–,–,–
CCCN1C/C(=C/c2cccc([N+](=O)[O-])c2)C(=O)/C(=C/c2cccc([N+](=O)[O-])c2)C1,2.5µM,–,–,–,–
COc1cccc(Cn2c(CNS(=O)(=O)c3ccc4c(c3)CCCC4)nc3cccnc32)c1,–,·,–,·,–
COc1ccc(C(=O)N2CC(=O)Nc3ccc(C)cc3C2c2ccc(F)cc2)c(OC)c1 (stereo not given),–,·,–,·,–
O=C(/C=C/c1ccco1)NC(=S)Nc1ccccc1O,–,–,10µM,–,–
CCN(CC)S(=O)(=O)c1ccc2c(c1)N(CC(=O)Nc1c(C)cccc1C)C(=O)C1CCCN21 (stereo not given),–,·,–,·,–
O=C(O)CCc1ccc(-c2ccccc2)n1-c1cccc(C(=O)O)c1,–,–,11.2µM,–,–
